Most compounds without a hit are left out; they make up all but 11% or so of the library.
Pf growth 48h: inhibits P. falciparum growth in the first generation, 48 h; P. falciparum luciferase growth in erythrocytes, 48 h; Potency, µM (doses to about 28.7 µM), actives largely listed as inhibitors; 5.9% of 310,000 active
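A one-generation exposure of luciferase-tagged malaria parasites in RPMI 1640/Albumax erythrocyte culture, 37 C and 5% CO2. Inhibition is inferred from decreased luminescence after adding detection reagent.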
AMA1-RON2 inh: AMA1-RON2 (P. falciparum) interaction inhibition; Potency, µM (titrated, usually from 58.2 µM), most hits filed as inhibitors; AlphaScreen AMA1-biotinylated RON2 peptide binding; 0.2% of 360,000 active; also: nearly all actives have a fitted effect of over 45% in size
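AMA1 (3D7) with his tag at 25 nM final met compounds first, then biotinylated RON2 peptide at 25 nM; detection used donor plus acceptor beads, 10 µg/mL apiece, read by AlphaScreen after 30 min at room temperature.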
Sm TGR block: blocks Schistosoma mansoni thioredoxin glutathione reductase | Q962Y6 | purified TGR, DTNB reduction, TNB absorbance 405 nm | Potency, µM (titrated, usually from 114 µM), actives largely listed as inhibitors | 3% of 360,000 active; also: nearly all actives have a fitted effect of over 60% in size
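First, TGR (20 nM dispensed) and NADPH were mixed with compound. Second, a 15 min room-temperature incubation followed. Third, further NADPH and then DTNB were added to start the reaction. Finally, TNB absorbance was monitored kinetically.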
NS1 function inh: inhibitors of influenza NS1 protein function; 0.4% of 270,000 active; Potency, µM (titrated, usually from 46.1 µM); calls by dose curve; also: actives are rising curves; nearly all actives have a fitted effect of over 50% in size
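OD600 was taken as the measure of yeast growth restored by compound in an NS1-expressing S. cerevisiae strain. Cells had been washed out of glucose medium and diluted 1:100 into galactose -URA medium, pH 6.0.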
Pf growth 96h: P. falciparum growth inhibition at 96 hour, primary screen for plastid delayed-death inhibitors. P. falciparum luciferase reporter growth, 96 h. Potency, µM (doses to about 28.7 µM), actives largely listed as inhibitors. 6.9% of 320,000 active. AID 504834
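Cell-based qHTS: luciferase-tagged P. falciparum in erythrocytes (2% hematocrit, 0.05% parasitemia final) incubated with compounds for 96 hours, 37 C, 5% CO2; luciferase detection reagent then added and luminescence measured.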
A number is an active result; - = inactive; ? = inconclusive; . = no result given; [ ] = remark or other dose. Unless noted, calls follow the shape of the dose curve; as a rule, active = well fitted curve in the direction sought with a large enough effect; inconclusive = small, poorly fitted or top-dose-only effect, or another doubt; inactive = no such curve, though single readings can be large; an effect the other way counts as inactive or inconclusive.

SMILES	Pf growth 48h	AMA1-RON2 inh	Sm TGR block	NS1 function inh	Pf growth 96h
Cc1ccccc1Cc1c(C)nc2c(C(=O)NCc3ccc4c(c3)OCO4)cnn2c1C	?	-	-	-	?
CC(=O)NC1CSCC1OC(C)=O (stereo unspecified)	-	-	-	-	9.28µM
Cn1c(-[n+]2c(-c3ccccc3)cc(-c3ccccc3)cc2-c2ccccc2)nc2c([N+](=O)[O-])cccc21	12µM	-	-	-	?
Cc1cn([C@H]2C[C@H](O)[C@@H](CNCc3ccc(F)c(N4CCOCC4)c3)O2)c(=O)[nH]c1=O	.	-	.	.	.
CCCn1c(=NC(=O)CS(=O)(=O)c2ccccc2)sc2cc(S(C)(=O)=O)ccc21	?	-	-	.	?
COc1ccc(N2CCN(C(=O)c3ccc4c(c3)NC(=O)C(CSCc3cccc(F)c3)N4)CC2)cc1 (stereo unspecified)	-	.	44.7µM	-	-
N#CC1=C(N)NC(SCC(=O)c2ccc(Cl)cc2)=C(C#N)C12CCCC2	?	-	-	-	.
CC(Oc1ccc(Cl)cc1Cl)C(=O)OCC(=O)c1c(N)n(C)c(=O)n(C)c1=O (stereo unspecified)	?	-	-	.	?
O=C(Cc1ccc(Br)cc1)NC1CCCc2ccccc21 (stereo unspecified)	-	-	-	-	-
CC(=O)Nc1ccc2nc(-c3ccc(Br)o3)[nH]c2c1	-	-	25.1µM	-	-
O=C(c1cc(Cl)cc(Cl)c1)N1CCN(c2cc(C(F)(F)F)nc3ccccc23)CC1	3.7µM	-	-	-	1.31µM
CC(C)c1ccc(N=c2c([N+](=O)[O-])nn(-c3ccc4c(c3)OCCO4)n2O)cc1	10µM	?	13µM	-	?
Cc1nn(C)cc1CN(C)C(=O)c1nn2c(c1Br)NC(c1cccs1)CC2C(F)(F)F (stereo unspecified)	13µM	-	-	-	5.2µM
COc1ccc(N=c2cc(-c3ccc(OC)cc3)oc3ccccc23)cc1	?	13µM	-	-	-
COc1ccc(C(=O)CSc2nnc(CN3CCCCC3)n2-c2ccc(Cl)cc2)cc1OC	?	-[11.6 µM]	-	-	10.4µM
O=C(NC1CCN(C(=O)Nc2cccc(F)c2)CC1)C1CCCCC1	-	-	-	-	12µM
COCCN(C(=O)c1ccco1)c1nc(-c2ccccc2)cs1	-	-	63µM	-	?
COC(=O)c1ccc(-c2csc(NC(=O)c3c(C)noc3C)n2)cc1	-	-	-	.	-
S=C(NC1CCCCC1)N(CCc1nc2ccccc2[nH]1)C1CCCC1	?	-	-	-	13µM
COC(=O)C1=C(c2ccc(OC(F)(F)F)cc2)C[C@@H]2CC[C@H]1N2C(=O)NCCOc1ccc(OC)cc1	?	-	-	.	5.86µM
O=C(Nc1ccc(C(=O)N2CCCCC2)cc1)C1CCC1	.	-	.	.	.
Cc1cccc(-n2ncc(C(=O)NC3CCCC3)c2C2CCN(C(=O)OC(C)(C)C)CC2)c1	1.5µM	-	-	-	?
CCOC(=O)c1ccc(NC(=O)Nc2ccc(F)cc2)cc1	.	-	-	-	13.1µM
Fc1ccc(C2c3[nH]c4ccccc4c3CCN2Cc2cccn2-c2ncccn2)cc1 (stereo unspecified)	-	-	-	-	-
CS(=O)(=O)N1N=C(c2ccco2)CC1c1ccco1 (stereo unspecified)	-	-	20µM	-	-
SMILES	Pf growth 48h	AMA1-RON2 inh	Sm TGR block	NS1 function inh	Pf growth 96h
N[C@H](Cc1ccc(O)c(O)c1)C(=O)O	.	.	.	-	.
CCCc1cc(=O)[nH]c(SCC(=O)N2CCc3ccccc32)n1	.	-	.	.	.
COc1ccccc1CNC(=O)C(=O)Nc1nccs1	-	-	45µM	-	-
COc1ccc(Nc2nnc(SCC(=O)/C=C3/N(C)c4ccccc4C3(C)C)s2)cc1	9.28µM	-	-	-	7.38µM
COc1ccc(/C(O)=C/C(=O)C(=O)Nc2c(C)n(C)n(-c3ccccc3)c2=O)cc1	-	?	-	-	7.4µM
CCOc1ccccc1NC(=O)CSc1nc2c(c(=O)n(C)c(=O)n2C)n1C	-	-	-	-	-
COc1ccc(OCCSc2nc3ccccc3n2CC(=O)O)cc1	-	-	-	?	.
Cc1ccc(S(=O)(=O)Nc2ccc(C(=O)N3CCN(c4ccccc4O)CC3)cc2)cc1[N+](=O)[O-]	15µM	-	-	.	-
CCNC(=S)Nc1cc(OC)c(NC(=O)c2ccco2)cc1OC	-	-	?	-	-
O=C1ON=C(c2ccccc2)/C1=C/c1ccco1	-	-	20µM	.	?
Cc1ccc(C(=O)Nc2ccc(CC(=O)O)cc2)o1	-	-	-	-	.
Cc1ccc(NC(=O)CCCn2c(=O)c3cccn3c3cccnc32)c(Cl)c1	.	.	-	.	.
COc1cc(/C=C2\C(=O)ON=C2c2ccccc2)cc(OC)c1OC	-	-	8.9µM	-	?
O=C1ON=C(c2ccccc2)/C1=C/c1ccc(-c2ccccc2[N+](=O)[O-])o1	?	?	11µM	-	8.3µM
O=C(Cc1cccc(NC(=O)C2CCCN(C(=O)C3CCC3)C2)c1)Nc1ccc(C(=O)N2CCCCC2)cc1 (stereo unspecified)	.	-	.	.	.
CC(=O)Nc1ccc(S(=O)(=O)N2CCN(c3ccc(C)c(C)c3)CC2)cc1	.	.	-	.	.
C#CCN(CC=C)C(=O)c1cccc(OC2CCN(S(C)(=O)=O)CC2)c1	-	-	-	-	?
O=C(NCCCN1CCN(c2ccccc2F)CC1)c1cc2c(s1)-c1ccccc1OC2	.	.	-	.	.
Cc1ccnc(NCc2c(O)ccc3ccccc23)c1	-	-	?	-	0.093µM
Fc1ccc(-c2csc(=S)[nH]2)cc1	-[5.75 µM]	-	-	-	-
Cc1ccc(Cn2c(=N)n(CC(O)COc3ccccc3)c3ccccc32)cc1 (stereo unspecified)	.	-	-	-	1.7µM
COc1ccccc1C(CNC(=O)c1cccc(S(=O)(=O)Nc2ccc(C)cc2)c1)N1CCCC1 (stereo unspecified)	13µM	-	-	.	15µM
CC(C1CCN(Cc2nc(C3CC3)no2)CC1)N1CCOCC1 (stereo unspecified)	-	-	-	-	13µM
Cc1cc(C)nc(NS(=O)(=O)c2ccc(NC(=O)c3ccc(S(=O)(=O)N4CC(C)OC(C)C4)cc3)cc2)n1 (stereo unspecified)	?	-	-	-	?
COc1cc2c3nnc(-c4ccccc4)c-3cn(Cc3ccccc3F)c2cc1OC	?	-	-	.	?
SMILES	Pf growth 48h	AMA1-RON2 inh	Sm TGR block	NS1 function inh	Pf growth 96h
COc1ccc([C@@H]2CC=C(C(=O)O)[C@H](c3ccc(F)cc3)N2S(=O)(=O)c2ccc(C)cc2)cc1OC	?	-	-	.	10µM
COc1ccc(-n2c(C)c(C(C)=O)c3cc(OC(C)=O)ccc32)cc1	-	-	-	-	-
CNC(=O)C[C@H]1C(=O)N(C2CCCCC2)C[C@@H]1CSC	.	-	.	.	.
CC(C)n1c(=O)c(C=Nc2ccc(Cl)cc2)c(O)n(Cc2ccco2)c1=O	10µM	.	-	-	1µM
CCOC(=O)/C=C1/N(C)c2ccccc2C1(C)C	-	-	-	-	-
COc1cc(/C=C/CNC[C@H]2O[C@@H](n3ccc(=O)[nH]c3=O)[C@H](O)[C@@H]2O)ccc1O	.	-	.	.	.
CCc1ccccc1NC1c2ccccc2C(=O)N1c1cc(C)ccn1 (stereo unspecified)	13µM	-	-	-	-
